Source: PubChem BioAssay AID588342 (National Center for Advancing Translational Sciences (NCATS), 2011)
Out of some 360,000 compounds screened, about 25,000 (6.9%) were called active. Another 9% or so got no clear call; they are omitted. What follows is part of a selection rich in actives, with near analogues and random picks from the rest. A number with no mark means an inactive call. Calls come from the whole dose curve; as a rule, active = well fitted inhibition curve with a large enough effect; inconclusive = small, poorly fitted or top-dose-only effect; inactive = flat fitted curve, though single readings scatter.

The compounds below were run against Luciferin 4-monooxygenase (Photinus pyralis) (UniProt P08659) (assay: qHTS profiling assay for firefly luciferase inhibitor/activator using purifed enzyme and Km concentrations of substrates (counterscreen for miR-21 project)). Conditions: purified FLuc, luminescence inhibition; series mostly up to 57.5 µM; activity change, negative = inhibition: at the top concentration.
Procedure, shortened: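 Purified P. pyralis luciferase (10nM final) with 10uM D-luciferin and 10uM ATP (Km levels) in 50mM Tris acetate pH 7.5, 10mM Mg acetate, 0.01% Tween-20, 0.05% BSA; qHTS 6-point titration, ~60 µM downward; luminescence read.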
Note: nearly all actives have a fitted effect of over 55% in size.
Potency is the fitted concentration of half-maximal effect.
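Throughout, for activity change, negative = inhibition: plate controls were vehicle for no effect and reference inhibitor for full effect.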

Chain of Luciferin 4-monooxygenase (Photinus pyralis) (P08659 whole entry, looked up): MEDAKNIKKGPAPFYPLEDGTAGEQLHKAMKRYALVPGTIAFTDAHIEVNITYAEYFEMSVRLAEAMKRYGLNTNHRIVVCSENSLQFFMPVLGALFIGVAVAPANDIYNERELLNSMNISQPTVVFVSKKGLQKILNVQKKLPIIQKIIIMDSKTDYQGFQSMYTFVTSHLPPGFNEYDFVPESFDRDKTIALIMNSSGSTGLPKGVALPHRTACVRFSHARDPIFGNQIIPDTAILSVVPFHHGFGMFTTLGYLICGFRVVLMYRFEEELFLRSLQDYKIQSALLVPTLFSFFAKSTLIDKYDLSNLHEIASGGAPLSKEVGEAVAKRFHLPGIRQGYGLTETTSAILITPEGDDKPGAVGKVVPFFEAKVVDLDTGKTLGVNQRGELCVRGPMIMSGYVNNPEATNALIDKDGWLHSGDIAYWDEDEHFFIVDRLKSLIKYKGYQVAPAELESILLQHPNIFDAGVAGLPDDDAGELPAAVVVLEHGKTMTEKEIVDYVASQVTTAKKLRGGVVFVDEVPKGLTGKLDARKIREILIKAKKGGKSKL

Row | Structure (SMILES) | activity change, negative = inhibition | Potency
1 | CC1CCCN(CC(O)COc2ccc3c(c2)OCO3)C1 (stereo unspecified) | 1.9% | 
2 | Cc1cccc(N2CCN(C(=O)c3ccc4c(c3)CCN4S(=O)(=O)c3ccccc3)CC2)c1C | -1.27% | 
3 | O=C(Nc1ccc(-c2nnc(-c3ccccc3)o2)cc1)C1CCCO1 (stereo unspecified) |  | 3.38 µM (active)
4 | O=C(O)CC/C(=C\c1cc2c(cc1Br)OCO2)c1nc2ccccc2s1 | -2.88% | 
5 | OC(c1ccccc1)C(CN1CCOCC1)c1ccccc1 (stereo unspecified) | -1.86% | 
6 | O=C(Nc1ccn(Cc2ccccc2)n1)c1n[nH]c([N+](=O)[O-])c1Cl |  | 0.849 µM (active)
7 | Cc1nn(-c2nc(-c3ccccc3)cc(C(F)(F)F)n2)c(C)c1Cl | -10.5% | 
8 | Nc1nnn(CC(=O)N/N=C/c2ccccc2)n1 | -1.5% | 
9 | N=C1C(=O)OCC1c1ccccc1NC(=O)CN1CCCCC1 (stereo unspecified) | -0.64% | 
10 | COc1ccccc1CSc1nc2ccccc2[nH]1 |  | 13.5 µM (active)
11 | O=C(Nc1cccc(C(=O)NC2CC2)c1)c1ccc(F)c(S(=O)(=O)N2CCOCC2)c1 | 1.1% | 
12 | Cc1ccc(OCc2cc(C(=O)N(C)CCc3ccccc3)no2)cc1C |  | 23.9 µM (active)
13 | COc1ccc(-c2csc(-c3cccs3)n2)cc1OC |  | 23.9 µM (active)
14 | CCc1c(C)sc(NC(=O)c2cccs2)c1C(N)=O |  | 6.75 µM (active)
15 | Cc1nc2ccc(S(=O)(=O)N(CC(=O)Nc3ccc(F)cc3)Cc3ccccc3)cc2s1 | 2.12% | 
16 | Fc1ccc(/C=N/Nc2nc(-c3cccnc3)nc3ccccc23)cc1 |  | 2.13 µM (active)
17 | O=C(O)CCn1c(Cc2ccccc2)nc2ccccc21 | 8.23% | 
18 | Cn1c(=O)[nH]c(=O)c2c1[nH]c(=S)n2Cc1ccccc1 | -1.53% | 
19 | CCC(=O)N1CCc2cc(S(=O)(=O)NC(Cc3ccccc3)C(=O)NCc3ccc(C)cc3)ccc21 (stereo unspecified) | -1.03% | 
20 | O=C(CN(Cc1ccccc1)C(=O)c1ccc2c(c1)OCCO2)NCc1ccc2c(c1)OCO2 | -1.85% | 
21 | COc1ccc(N2CCN(C(=O)c3ccccc3NC(=O)C3=C(C)OCCS3)CC2)cc1 | 1.81% | 
22 | CCn1c(SCC(=O)NCC2CCCO2)nc2ccccc21 (stereo unspecified) | 2.93% | 
23 | Cn1ccc2cc(S(=O)(=O)N3CCCC(C(=O)NCc4ccccc4F)C3)ccc21 (stereo unspecified) | -5.38% | 
24 | COc1ccc(CNC(=O)C2=Cc3cccc(OC)c3OC2)cc1OC | 0.464% | 
25 | CCc1nc2cccnc2n1-c1ccc(CC(=O)Nc2c(C)cccc2C)cc1 | -0.458% | 
26 | CSc1nnc(NC(=O)c2nc(S(=O)(=O)Cc3ccc(C)cc3)ncc2Cl)s1 | 3.37% | 

Row | Structure (SMILES) | activity change, negative = inhibition | Potency
27 | Cc1nn(CC(=O)Nc2ccc3c(c2)nc(CN2CCCCC2)n3C)c(=O)c2ccccc12 | 3.59% | 
28 | O=C(NC1CCCCC1)c1ccc2c(c1)N(Cc1ccc(Cl)cc1)C(=O)c1ccccc1S2=O (stereo unspecified) | 3.17% | 
29 | CC(=O)N1CCCc2cc(S(=O)(=O)N3CCC(C(=O)NCc4ccc(C)cc4)CC3)ccc21 | 0.565% | 
30 | COc1ccc(-c2nc(S(=O)(=O)c3ccccc3)c(N3CCCCC3)o2)cc1 | -1.77% | 
31 | CC(=O)c1ccc2c(c1)OCCOCCOc1ccc(C(C)=O)cc1OCCOCCO2 | -0.182% | 
32 | CN(CC#CCC(c1ccccc1)c1ccccc1)C(C)(C)C | 0.573% | 
33 | Cc1ccc2cccc(NC(=O)c3ccc(OC(C)C)cc3)c2n1 | -6.74% | 
34 | O=CN1CCN(C(=O)c2ccc3c(c2)OCO3)CC1 | -6.7% | 
35 | CC1=C(C(=O)OCc2ccc(C)cc2)C(c2ccccc2Cl)CC(=O)N1 (stereo unspecified) | -12.5% | 
36 | CN(Cc1cnccn1)C(=O)c1cc(COc2cccc(C(F)(F)F)c2)on1 | -18.1% | 
37 | O=C(CSc1nnc(Nc2ccccc2)s1)Nc1cccnc1Cl |  | 16.9 µM (active)
38 | CCOC(=O)C(Cc1ccccc1)NC(=O)CCC(=O)c1ccc(OC)cc1 (stereo unspecified) | 5.51% | 
39 | O=c1[nH]c(N2CCOCC2)nc2ccccc12 | -0.212% | 
40 | COc1ccc(NC(=O)CSc2nccn2C2CCCC2)cc1OC | -9.33% | 
41 | COc1ccc(OCc2cccc(C(=O)N3CCCC3)c2)cc1 |  | 8.49 µM (active)
42 | Cc1ccc(CNC(=O)CCC(=O)N2Cc3ccccc3Oc3ncccc32)cc1 | -8.22% | 
43 | CN(CCOc1ccccc1)C(=O)c1cc(COc2c(F)cccc2F)on1 | -13.6% | 
44 | CN(C)CCCNC(=S)N1CCN(c2nc(-c3ccccc3)cs2)CC1 | -15.6% | 
45 | O=C(Nc1ccc(N2CCN(C(=O)C3CC3)CC2)cc1)c1cccs1 | -13.9% | 
46 | Cc1cccc(-c2nc(SCc3ccc(Br)cc3)n3[nH]c(=O)cc3n2)c1 | -4.19% | 
47 | CC(=O)Nc1ccc(S(=O)(=O)Nc2nccc(/C=C/c3ccccc3F)n2)cc1 | -15.6% | 
48 | OCC[C@H]1C[C@@H](O)[C@H](O)[C@@]2(OCCc3ccccc32)O1 | -0.0292% | 
49 | CN(C)Cc1c(C#N)c2ccccc2n1C | 1.17% | 
50 | c1ccc(NCc2cccc3ccccc23)nc1 | -16.5% | 
51 | COc1ccc(-n2c(C)cc(C(=O)COC(=O)c3cc(OC)c(OC)cc3NC(=O)c3cccs3)c2C)cc1 | -2.76% | 
